Active and inactive are the calls of the source.
Legend:
[1] = system: Plasmodium falciparum Sir2 (PF13_0152, Sir2A); assay: Plasmodium falciparum Sir2A binding compounds – biochemical, small-molecule microarray, 635 nm fluorescence, primary screen (AID 1098); conditions: fluorescence 635 nm, higher = more signal;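 also: score merges spot fluorescence intensity with its signal-to-noise ratio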
[2] = probe aDKK1 binding to arrayed compounds – biochemical, biotinylated probe, 635/667 nm fluorescence, primary screen (AID 1099); conditions: small-molecule microarray, higher = more signal;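 also: score merges 667nm spot fluorescence with signal to noise across triplicate slides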
[3] = probe aCHRDL2 binding to arrayed compounds – biochemical, biotinylated probe, 635/667 nm fluorescence, primary screen (AID 1100); conditions: small-molecule microarray, higher = more signal
[4] = change in splice reporter luminescence, either direction, cell-based, HEK293, spliceosome inhibition project, primary screen (AID 1101); conditions: HEK293 splicing luciferase reporter, 24 h, higher = more signal, called active from +8 up or from −8 down;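 also: HEK293 cells carrying a splicing-competent luciferase reporter gene; test concentration not given here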
[5] = biological target: Fibroblast growth factor 10 (Homo sapiens) (UniProt O15520); assay: compounds binding fibroblast growth factor 10 – biochemical, small-molecule microarray, 635 nm fluorescence, primary screen (AID 1102); conditions: FGF10 binding, fluorescence 635 nm, higher = more signal
Chain of Fibroblast growth factor 10 (Homo sapiens) (O15520 whole entry, looked up): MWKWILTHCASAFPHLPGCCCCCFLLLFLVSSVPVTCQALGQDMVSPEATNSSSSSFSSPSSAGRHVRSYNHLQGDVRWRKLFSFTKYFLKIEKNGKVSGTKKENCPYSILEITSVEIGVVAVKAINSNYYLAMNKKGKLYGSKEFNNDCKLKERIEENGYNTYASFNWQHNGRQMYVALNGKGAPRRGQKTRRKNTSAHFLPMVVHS

[6] = system: glycogen synthase kinase-3 (GSK3A per assay name; protocol says GSK3B); assay: compounds binding glycogen synthase kinase-3 – biochemical, small-molecule microarray, 635 nm fluorescence, GSK3A, primary screen (AID 1103); conditions: fluorescence 635 nm, higher = more signal; also: the record names both GSK3A and GSK3B
[7] = biological target: Epidermal growth factor receptor (Homo sapiens) (UniProt P00533); assay: compounds binding epidermal growth factor receptor – biochemical, small-molecule microarray, 635 nm fluorescence, primary screen (AID 1104); conditions: EGFR binding, higher = more signal;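 also: score merges 667 nm emission intensity with spot signal to noise over triplicate slides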
Chain of Epidermal growth factor receptor (Homo sapiens) (P00533 whole entry, looked up): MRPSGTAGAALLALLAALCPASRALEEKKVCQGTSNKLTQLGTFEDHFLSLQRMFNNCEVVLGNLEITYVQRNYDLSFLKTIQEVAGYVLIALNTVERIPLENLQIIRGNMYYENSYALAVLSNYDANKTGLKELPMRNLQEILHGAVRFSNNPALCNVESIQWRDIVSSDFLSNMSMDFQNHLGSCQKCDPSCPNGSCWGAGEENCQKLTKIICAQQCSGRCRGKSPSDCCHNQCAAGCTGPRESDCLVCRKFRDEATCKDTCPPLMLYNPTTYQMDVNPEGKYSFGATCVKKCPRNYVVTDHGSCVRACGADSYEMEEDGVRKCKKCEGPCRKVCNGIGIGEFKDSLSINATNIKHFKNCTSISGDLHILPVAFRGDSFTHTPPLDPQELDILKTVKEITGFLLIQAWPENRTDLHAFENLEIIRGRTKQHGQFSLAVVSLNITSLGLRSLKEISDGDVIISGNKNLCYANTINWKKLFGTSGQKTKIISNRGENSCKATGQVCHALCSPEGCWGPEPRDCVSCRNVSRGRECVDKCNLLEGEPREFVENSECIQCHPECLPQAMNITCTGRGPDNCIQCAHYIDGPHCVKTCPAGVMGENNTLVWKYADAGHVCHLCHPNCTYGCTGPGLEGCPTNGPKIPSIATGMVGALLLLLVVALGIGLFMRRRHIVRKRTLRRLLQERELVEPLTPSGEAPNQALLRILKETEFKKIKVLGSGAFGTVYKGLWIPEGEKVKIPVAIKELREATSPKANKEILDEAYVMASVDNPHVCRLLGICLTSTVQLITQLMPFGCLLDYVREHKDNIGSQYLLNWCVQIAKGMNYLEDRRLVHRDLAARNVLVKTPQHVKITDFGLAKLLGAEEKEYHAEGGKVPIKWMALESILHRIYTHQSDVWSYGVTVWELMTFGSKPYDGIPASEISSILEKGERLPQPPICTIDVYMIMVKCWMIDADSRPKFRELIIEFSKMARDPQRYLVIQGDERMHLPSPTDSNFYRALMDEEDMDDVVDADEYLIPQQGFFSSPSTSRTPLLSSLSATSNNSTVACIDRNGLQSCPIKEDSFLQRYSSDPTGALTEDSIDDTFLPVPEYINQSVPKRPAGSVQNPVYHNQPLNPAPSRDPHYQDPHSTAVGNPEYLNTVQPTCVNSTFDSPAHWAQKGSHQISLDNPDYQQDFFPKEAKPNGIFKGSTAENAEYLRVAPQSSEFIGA

[8] = biological target: Follistatin-related protein 3 (Homo sapiens) (UniProt O95633); assay: compounds binding follistatin-related protein 3 – biochemical, small-molecule microarray, 635 nm fluorescence, primary screen (AID 1105); conditions: FSTL3 binding, higher = more signal;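 also: score merges emission near 667 nm and signal to noise per printed spot across three slides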
Chain of Follistatin-related protein 3 (Homo sapiens) (O95633 whole entry, looked up): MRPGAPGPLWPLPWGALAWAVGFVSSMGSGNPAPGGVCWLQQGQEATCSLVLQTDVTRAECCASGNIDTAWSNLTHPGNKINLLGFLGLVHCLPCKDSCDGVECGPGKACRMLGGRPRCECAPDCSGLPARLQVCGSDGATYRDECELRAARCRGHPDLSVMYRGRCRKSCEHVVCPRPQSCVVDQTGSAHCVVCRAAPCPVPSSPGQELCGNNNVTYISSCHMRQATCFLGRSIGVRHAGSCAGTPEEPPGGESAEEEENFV

[9] = biological target: Dickkopf-related protein 1 (Homo sapiens) (UniProt O94907); assay: small molecules binding DKK1 protein – biochemical, small-molecule microarray, 635 nm fluorescence scan, primary screen (AID 1106); conditions: higher = more signal;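 also: score merges emission near 667 nm with signal to noise over three replicate slides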
Chain of Dickkopf-related protein 1 (Homo sapiens) (O94907 whole entry, looked up): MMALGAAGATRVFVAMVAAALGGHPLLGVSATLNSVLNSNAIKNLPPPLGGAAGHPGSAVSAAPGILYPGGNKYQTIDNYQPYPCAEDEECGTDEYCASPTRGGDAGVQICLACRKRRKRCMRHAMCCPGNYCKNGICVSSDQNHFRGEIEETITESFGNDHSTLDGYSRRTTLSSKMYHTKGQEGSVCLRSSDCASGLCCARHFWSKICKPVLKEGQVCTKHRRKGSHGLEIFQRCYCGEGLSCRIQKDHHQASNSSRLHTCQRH

[10] = system: Inhibin beta A chain (activin A); assay: small molecules binding activin A – biochemical, small-molecule microarray, 635 nm fluorescence scan, primary screen (AID 1107); conditions: INHBA, higher = more signal;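 also: mouse activin A protein probed at 4.33 µg/mL on printed slides; score merges bound-protein fluorescence near 667 nm with spot signal-to-noise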
[11] = system: Human papillomavirus type 1a protein E7 (residues 44-93); assay: small molecules binding HPV E7 44-93 – biochemical, small-molecule microarray, residues 44-93, 635 nm fluorescence, primary screen (AID 1108); conditions: fluorescence 635 nm, higher = more signal;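 also: E7 fragment applied at 1 µg/mL in TBST for 1 h at 4 C; score combines spot fluorescence with its signal to noise ratio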
[12] = hepatitis C replication reporter changes, two-sided – Huh7 cells, luciferase reporter, HCV replication inhibitor project, primary screen (AID 1109); conditions: Huh7 HCV replicon luciferase reporter, 48 h; higher = more signal;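 also: huh7 hepatoma cells harbouring a luciferase neomycin HCV replicon reporter; luciferase luminescence as measure of HCV replicon replication; test concentration not given here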
[13] = biological target: Left-right determination factor 2 (Homo sapiens) (UniProt O00292); assay: small molecules binding LEFTY2 protein – biochemical, small-molecule microarray, 635 nm fluorescence scan, primary screen (AID 1110); conditions: higher = more signal
Chain of Left-right determination factor 2 (Homo sapiens) (O00292 whole entry, looked up): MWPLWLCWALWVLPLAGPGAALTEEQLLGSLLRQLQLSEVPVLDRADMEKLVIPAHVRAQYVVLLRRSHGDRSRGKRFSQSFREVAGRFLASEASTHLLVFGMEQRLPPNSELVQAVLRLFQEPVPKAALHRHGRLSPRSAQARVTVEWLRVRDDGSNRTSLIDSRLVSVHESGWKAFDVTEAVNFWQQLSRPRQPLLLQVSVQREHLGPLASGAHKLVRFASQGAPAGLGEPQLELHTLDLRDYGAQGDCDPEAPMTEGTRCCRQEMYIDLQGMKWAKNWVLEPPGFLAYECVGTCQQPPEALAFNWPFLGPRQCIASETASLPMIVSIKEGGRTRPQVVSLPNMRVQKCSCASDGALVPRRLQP

[14] = biological target: Calmodulin-1 (Homo sapiens) (UniProt P0DP23); assay: small molecules binding calmodulin-1 with EGTA – biochemical, small-molecule microarray, Cy5-labelled CALM1, profiling panel (AID 1111); conditions: Cy5-CALM1 binding fluorescence, higher = more signal;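 also: labelled calmodulin applied in Tris saline Tween buffer holding calcium plus EGTA and DTT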
[15] = biological target: Calmodulin-1 (Homo sapiens) (UniProt P0DP23); assay: small molecules binding Ca-loaded calmodulin-1 – biochemical, small-molecule microarray, Cy5-labelled CALM1, plus calcium, artefact control for SMM control-protein annotation, profiling panel (AID 1112); conditions: Cy5-CALM1 binding fluorescence, higher = more signal;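 also: score merges spot fluorescence with signal to noise from triplicate slides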
[16] = probe aWnt5a binding to arrayed compounds – biochemical, biotinylated probe, 635/667 nm fluorescence, primary screen (AID 1113); conditions: small-molecule microarray, higher = more signal;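 also: score merges 667 nm fluorescence intensity with signal-to-noise per printed feature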
[17] = probe aShh binding to arrayed compounds – biochemical, biotinylated probe, 635/667 nm fluorescence, primary screen (AID 1114); conditions: small-molecule microarray, higher = more signal;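 also: probe is biotin-labelled aShh protein from a stem cell growth factor screen; measures binding of labelled protein to compounds printed on the slide; score merges feature fluorescence at 667 nm with signal-to-noise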
[18] = probe aNog binding to arrayed compounds – biochemical, biotinylated probe, 635/667 nm fluorescence, primary screen (AID 1115); conditions: small-molecule microarray, higher = more signal;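 also: probe is biotinylated aNog protein used at 0.15 µg/mL for 1 h at 4 C; z-score combines 667 nm fluorescence of each spot with its signal to noise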
[19] = biological target: Torsin-1A-interacting protein 1 (Homo sapiens) (UniProt Q5JTV8); assay: compound microarray binding of lysate hLAP1 – cell lysate, small-molecule microarray, COS7 lysate, 635/667 nm fluorescence, primary screen (AID 1116); conditions: 635 nm fluorescence, higher = more signal
Chain of Torsin-1A-interacting protein 1 (Homo sapiens) (Q5JTV8 whole entry, looked up): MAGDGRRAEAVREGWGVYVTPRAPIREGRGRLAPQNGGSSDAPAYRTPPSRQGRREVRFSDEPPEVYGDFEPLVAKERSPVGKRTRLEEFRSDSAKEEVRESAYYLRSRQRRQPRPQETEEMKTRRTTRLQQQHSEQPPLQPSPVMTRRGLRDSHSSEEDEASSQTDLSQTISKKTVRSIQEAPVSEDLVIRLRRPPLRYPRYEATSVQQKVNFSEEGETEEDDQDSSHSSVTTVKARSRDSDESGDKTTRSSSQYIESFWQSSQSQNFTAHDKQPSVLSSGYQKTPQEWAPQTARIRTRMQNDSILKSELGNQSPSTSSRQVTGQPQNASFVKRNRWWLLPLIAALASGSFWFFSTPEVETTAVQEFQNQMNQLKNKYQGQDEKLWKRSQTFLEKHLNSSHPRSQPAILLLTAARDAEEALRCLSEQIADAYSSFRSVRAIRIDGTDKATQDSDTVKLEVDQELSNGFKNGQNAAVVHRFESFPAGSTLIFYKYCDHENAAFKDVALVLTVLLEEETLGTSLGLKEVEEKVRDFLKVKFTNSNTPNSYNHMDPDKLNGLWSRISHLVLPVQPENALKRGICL

[20] = biological target: Alpha-bungarotoxin (Bungarus multicinctus) (UniProt P60615); assay: compounds binding labelled alpha-BTX control protein – biochemical, small-molecule microarray, Alexa647 label, 635/667 nm fluorescence, artefact control for SMM control protein annotation, profiling panel (AID 1117); conditions: alpha-BTX-A647 binding fluorescence, higher = more signal
Chain of Alpha-bungarotoxin (Bungarus multicinctus) (P60615 whole entry, looked up): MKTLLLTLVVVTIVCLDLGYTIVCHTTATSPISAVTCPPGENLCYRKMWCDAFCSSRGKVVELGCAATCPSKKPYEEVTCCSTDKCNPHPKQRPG

SMILES | composite z-score [1] | composite z-score [2] | composite z-score [3] | z-score [4] | composite z-score [5] | composite z-score [6] | composite z-score [7] | composite z-score [8] | composite z-score [9] | composite z-score [10] | composite z-score [11] | z-score [12] | composite z-score [13] | composite z-score [14] | composite z-score [15] | composite z-score [16] | composite z-score [17] | composite z-score [18] | composite z-score [19] | composite z-score [20]
CC(C)C[C@H]1NC(=O)C([C@@H](C)OCc2ccccc2)NC(=O)[C@@]23C(=O)N[C@@H](Cc4ccccc4)C2[C@H](C)[C@@]2(C)O[C@H]2C3/C=C/C/C=C\CNC1=O (stereo not given in full) | 0.884 | -0.261 | -0.493 | -0.138 (inactive) | 1.03 | 1.12 | 0.583 | 1.47 | 0.917 | 1.24 | 0.566 | -2.23 | 0.905 | 0.216 | -0.389 | -0.118 | -0.0553 | 0.746 | 0.174 | 0.888
C=C(COC)/C(=C/C[C@H](OC(C)=O)c1ccccc1OCCO)c1cc(C(=O)OC)ccc1OC | 0.989 | -0.103 | -0.0952 | -0.907 (inactive) | 1.05 | 0.196 | -0.607 | 0.186 | 0.189 | 0.289 | 0.992 | -1.91 | -0.138 | -0.471 | -1.12 | -0.124 | 0.13 | -0.194 | -0.134 | 1.63
CCOC(=O)C1=CC[C@@H](c2ccccc2)N(S(=O)(=O)c2ccc(C)cc2)[C@H]1c1ccccc1I | 0.88 | 0.655 | 1.13 | -0.0553 (inactive) | 0.619 | 0.698 | 0.467 | 0.806 | 0.254 | 0.471 | 0.77 | -0.839 | 0.316 | 1.82 | 0.944 | -0.0195 | -0.0769 | -0.327 | 0.911 | 1.19
CCOC(=O)c1cn(C[C@H](Cc2ccccc2)NC(=O)N[C@H](CO)CCc2oc(C(C)=O)c(C(=O)OC)c2C(=O)OC)nn1 | 0.559 | 0.0549 | -0.398 | -1.1 (inactive) | 1.37 | 1.28 | 0.956 | 1.49 | 1.1 | -0.0083 | 1.39 | 0.404 | 0.896 | -0.0815 | -0.471 | -0.0816 | -0.0553 | -0.158 | 0.866 | 0.491
COCCCNC(=O)[C@@]1(CCC(=O)OC(C)(C)C)COC(c2ccc(OCCCO)cc2)=N1 | 1.64 | 0.117 | 0.523 | -1.09 (inactive) | 0.693 | 0.986 | -0.106 | 0.219 | -0.0833 | 0.64 | 1.48 | -1.11 | -0.148 | -0.664 | -0.0486 | -0.124 | -0.0169 | -0.603 | 2.01 | 0.778
CC(C)NC(=O)[C@@H]1c2ccccc2C(=O)N(Cc2ccc(OC(F)(F)F)cc2)[C@H]1c1ccc(CO)cc1 | 0.471 | 1.21 | 0.696 | -0.211 (inactive) | 1.25 | 1.3 | 0.272 | 1.37 | 0.657 | 0.237 | 0.973 | -0.779 | 0.39 | 0.1 | -0.126 | 0.265 | 0.637 | -0.486 | 0.673 | 0.589
CC(C)(C)N1CC=CC23O[C@@H]4/C=C\CCCOC(=O)C4[C@H]2C(=O)N(CCCCCO)[C@@H]3C1=O (stereo not given in full) | 1.58 | -0.3 | 0.149 | -0.464 (inactive) | -0.943 | -0.581 | -1.43 | -1.63 | -0.473 | -1.11 | -0.267 | -0.887 | -1.48 | -0.677 | -0.893 | -0.213 | 0.074 | -0.122 | -0.286 | -0.954
CCCN1C(=O)[C@@]2(c3ccc([N+](=O)[O-])cc3)CC(=O)N(CC34CC5CC(CC(C5)C3)C4)[C@@H]2c2ccc(CO)cc21 | -0.596 | 0.0721 | 0.342 | 0.331 (inactive) | -0.334 | -0.619 | -0.381 | -0.701 | -0.626 | 0.378 | 0.0595 | -0.767 | -0.242 | -0.0921 | -0.647 | -0.0203 | -0.0519 | -0.873 | -0.38 | -0.0061
C=CCC(OC(C)=O)[C@@H]1[C@@H](N(Cc2cccc3ccccc23)C(=O)Cc2ccc(OC)cc2)c2cc(OCCCO)ccc2N1C(=O)Cc1ccc2ccccc2c1 (stereo not given in full) | 0.067 | -0.237 | 0.087 | -0.738 (inactive) | -0.0821 | -0.227 | 0.0289 | 0.404 | 0.073 | 0.68 | 0.415 | 0.24 | -0.102 | 0.0895 | 0.316 | -0.216 | -0.138 | -0.308 | -0.0234 | 0.14
[N-]=[N+]=Nc1ccccc1[C@@H]1OC(c2ccc(OCCCO)cc2)=N[C@]1(Cc1ccccc1)C(=O)NCCN1CCOCC1 | 0.669 | 0.652 | 0.825 | -0.299 (inactive) | 1.1 | 0.774 | -0.04 | 0.952 | -0.326 | 0.33 | 1.5 | -2.41 | -0.429 | -0.0408 | 0.741 | 0.0044 | 0.185 | 0.996 | 1.52 | 1.23
C=CCC(OC(C)=O)[C@@H]1[C@@H](N(Cc2ccc(-c3cccc(C(F)(F)F)c3)o2)C(=O)c2ccc(-c3ccccc3)cc2)c2cc(OCCCO)ccc2N1C(=O)c1ccc2ccccc2c1 (stereo not given in full) | 0.194 | -0.151 | 0.397 | 0.697 (inactive) | 0.225 | 0.099 | 0.1 | 0.695 | 0.15 | 1.22 | -0.701 | -0.514 | 0.27 | 0.0114 | 0.255 | -0.119 | 0.0121 | -0.399 | 0.33 | 0.0035
